# Compound activity deposited in PubChem by several laboratories.
# A selection: hits, their analogues and other compounds. The true share with any hit is near 7.1%.
# Pyk2 oligo antag: antagonists of Pyk2 self-association, primary screen, Q293 cells, FERM NanoBiT luminescence, HTS; Protein-tyrosine kinase 2-beta (Homo sapiens), Q14289; active compounds read low; z-score (the deposit names both 25 µM and 10 µM); 99,000 compounds, 0.83% hits;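 active = Z-score of -3 or lower, scaled per plate to the spread of control and sample wells; inactive = z-score above -3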;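 also: negative z-score means lost luminescence so less FERM oligomerization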
# Target sequence (Q14289 whole entry, looked up): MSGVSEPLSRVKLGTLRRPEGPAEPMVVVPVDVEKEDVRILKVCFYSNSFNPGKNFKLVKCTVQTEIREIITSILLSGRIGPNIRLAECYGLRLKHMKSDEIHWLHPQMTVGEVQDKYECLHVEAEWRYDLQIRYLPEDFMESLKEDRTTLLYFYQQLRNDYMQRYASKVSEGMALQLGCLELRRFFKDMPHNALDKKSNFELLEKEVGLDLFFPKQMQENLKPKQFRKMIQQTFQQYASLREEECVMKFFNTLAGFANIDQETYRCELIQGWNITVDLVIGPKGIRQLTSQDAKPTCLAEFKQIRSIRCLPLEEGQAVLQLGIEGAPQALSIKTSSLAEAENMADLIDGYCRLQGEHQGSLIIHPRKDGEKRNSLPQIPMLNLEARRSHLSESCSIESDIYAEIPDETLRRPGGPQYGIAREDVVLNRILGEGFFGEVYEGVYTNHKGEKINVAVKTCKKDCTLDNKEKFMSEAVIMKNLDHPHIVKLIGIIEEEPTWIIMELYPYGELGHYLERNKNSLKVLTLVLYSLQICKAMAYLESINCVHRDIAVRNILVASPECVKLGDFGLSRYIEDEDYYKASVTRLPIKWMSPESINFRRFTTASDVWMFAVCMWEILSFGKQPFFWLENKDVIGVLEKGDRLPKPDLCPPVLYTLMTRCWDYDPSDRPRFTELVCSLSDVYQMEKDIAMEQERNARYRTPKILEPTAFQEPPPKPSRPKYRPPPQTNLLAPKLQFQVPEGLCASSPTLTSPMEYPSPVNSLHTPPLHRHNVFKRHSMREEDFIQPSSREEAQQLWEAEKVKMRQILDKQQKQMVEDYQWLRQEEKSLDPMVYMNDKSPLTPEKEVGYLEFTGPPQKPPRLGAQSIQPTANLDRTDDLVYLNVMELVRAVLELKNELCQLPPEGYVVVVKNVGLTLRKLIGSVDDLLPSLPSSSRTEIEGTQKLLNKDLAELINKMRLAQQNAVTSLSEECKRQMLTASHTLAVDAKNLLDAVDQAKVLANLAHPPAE
# Cav3 T inh: Cav3.2 calcium influx blockers – cell-based, Fluo-4 calcium fluorescence, FDSS, MLSMR library, primary screen | Voltage-dependent T-type calcium channel subunit alpha-1H (Homo sapiens), O95180 | Cav3.2-expressing cells; active compounds read low | B-score at 10 µM | 100,000 compounds, 4% hits | AID 449739, 2010;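 active = single-dose well whose peak fluorescence ratio is a statistical outlier from its plate by either plate-standardised score or position-corrected B-score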
# M1 ag: M1 muscarinic receptor agonists, primary screen, CHO-M1 cells, Fluo-4 calcium, agonist mode; Muscarinic acetylcholine receptor M1; Fluo-4 calcium fluorescence; active compounds read high; B-score at 10 µM; 64,000 compounds, 3% hits;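 active = fluorescence rise, raw or as B-score row- and column-corrected plate score, outside the 99.7% band of its plate's samples, either direction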
# M1 antag: antagonists of rat M1 muscarinic receptor; Muscarinic acetylcholine receptor M1 (Rattus norvegicus), P08482; CHO-M1 cells, Fluo-4 calcium, ACh EC80 antagonist mode; active compounds read low; B-score at 10 µM; 64,000 compounds, 3.4% hits;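 active = calcium fluorescence response, raw or row-and-column corrected B-score, differing from the plate sample mean either way at a set confidence level, mostly lower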
# M1 agonist conf: rat M1 muscarinic receptor agonists, confirmation, CHO-M1 cells, Fluo-4 calcium, duplicate retest; 1,700 compounds, 19% hits; shares compounds with M1 ag; Fluo-4 calcium fluorescence, agonist mode; actives lie on both sides; fluorescence change (max-min) at 10 µM; AID 1488, 2009;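 active = fluorescence change differs from the solvent-only DMSO control mean at a set confidence level in both duplicate runs; inconclusive = differs from solvent-only control mean in just one of two runs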;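 also: an EC20 dose of acetylcholine follows compound addition during the same imaging run; raw fluorescence intensity difference in instrument units with no normalization to controls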
# M4 agonist ctr: agonist activity at rat M4 receptor, confirmation, counter-screen for M1 allosteric modulator project, cell-based, agonist mode; CHO M4/Gqi5 cells, Fluo-4 calcium fluorescence; actives lie on both sides; AID 1741, 2009; shares compounds with M1 ag; 1,700 compounds, 9% hits; fluorescence change (max-min) at 10 µM;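 active = fluorescence change differing from the plate's solvent-only control wells at 99.7% confidence in both duplicates, whether higher or lower; inconclusive = differs from solvent controls in only one of two duplicates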
# The depositor's hits bear a star; ? = inconclusive; / = no result shown.
SMILES,Pyk2 oligo antag,Cav3 T inh,M1 ag,M1 antag,M1 agonist conf,M4 agonist ctr
CCOC(=O)c1cnn(CCOC(=O)c2ccccc2)c1NC(=O)c1ccccc1,0.27,/,/,/,/,/
CCOC(=O)C1=NN(c2ccc(C)cc2)CC1C(=O)OC (centres undefined),0.57,/,/,/,/,/
CCC(=NC(C)c1ccccc1)c1c(O)n(C)c(=O)n(C)c1=O (centres undefined),0.5,-1.5,3.8*,-0.51,-6.7,-28
COc1ccc(C(=O)NC(=S)NNC(=O)Cc2cccs2)cc1,0.16,-4.9*,/,/,/,/
Cc1nnc(SCC(=O)Nc2ccccc2NC(=O)CSc2nnc(C)s2)s1,-0.37,0.055,-0.74,-0.23,/,/
CC1Cc2ccccc2N1C(=O)CCNS(=O)(=O)c1cccc2nsnc12 (centres undefined),0.16,/,2.7*,-0.04,?,?
CCCN(CCC)S(=O)(=O)c1ccc(C(=O)N2CCC(=O)c3ccccc32)cc1,-1.3,-0.97,3.3*,-2.8*,-18,-64
O=C(CSCc1c(F)cccc1Cl)NCc1ccco1,1.1,-1.2,1.5*,-0.42,-17,-23
COc1ccc(C(C#N)C2(C)OCCO2)cc1OC (centres undefined),1,0.11,-0.8,0.83,/,/
COCCOC(=O)C1=C(C)NC2=C(C(=O)CCC2)C1c1ccc2c(c1)OCO2 (centres undefined),-0.84,0.37,1.1,0.99,/,/
Cc1ccc(OC(C)c2nnc(N)s2)cc1Cl (centres undefined),0.34,/,2.5*,-0.092,-20*,-58
CCNc1c2c3c(cccc3n(C)c1=O)C(=O)c1ccccc1-2,/,-9.2*,357*,-17*,3230*,2794*
COc1ccc(S(=O)(=O)N2CCCCCC2)cc1N(C)S(=O)(=O)c1ccc(C)cc1,-1,/,/,/,/,/
CCOC(=O)c1ccc(S(=O)(=O)Nc2cc(C(C)(C)C)no2)cc1,1.2,-0.42,7.6*,0.42,-12,-16
S=C(NCc1ccco1)N1CCN(Cc2ccc(Cl)cc2Cl)CC1,0.23,-3.6*,/,/,/,/
OC(CN1CCN(c2ccccc2)CC1)Cn1c2ccccc2c2ccccc21 (centres undefined),-1.4,0.3,/,/,/,/
COc1ccc(OC)c(C(=O)CN2CCN(S(=O)(=O)c3ccc(Br)cc3)CC2)c1,-0.09,/,28*,0.41,-25,-21
Cc1ccc(-n2c(-c3c(-c4ccccc4)noc3C)n[nH]c2=S)cc1,1.2,1.5,/,/,/,/
O=C(Nc1cnc2ccccc2c1)c1cccc(-n2cnnn2)c1,-0.05,-0.85,4.4*,-1,?,-35
CN(CC(=O)Nc1ccc(C#N)cc1)Cc1ccc(Cl)c(Cl)c1,1.5,-6.6*,/,/,/,/
CC(CN1CCOCC1)(NS(=O)(=O)c1ccccc1)c1ccccc1 (centres undefined),0.55,-0.46,18*,-0.089,?,-37
Cc1cc2c(N3CCCCC3C)ncnc2s1 (centres undefined),-1,0.79,3.5*,-0.93,-7.6,-34
COc1cccc(/C=N/n2c(C)c3c(C)nnc(C)c3c2C)c1O,/,/,0.17,-0.24,/,/
CCc1cc2c(SCC(=O)c3ccc(Cl)s3)ncnc2s1,-0.33,0.15,/,/,/,/
COc1ccc(/C=N/n2c(C)cc(C)c(C(N)=O)c2=O)cc1,-0.08,0.36,/,/,/,/
SMILES,Pyk2 oligo antag,Cav3 T inh,M1 ag,M1 antag,M1 agonist conf,M4 agonist ctr
CCOC(=O)N1CCN(C(=O)CCSc2ccccc2)CC1,-0.18,0.25,-0.51,0.13,/,/
O=C(OCC#CCSc1nnc(-c2cccc3ccccc23)o1)c1cccs1,1.6,-4.7*,18*,-1.1,?,-30
CC(C)N(Cc1nc(-c2ccc(Cl)cc2)no1)C(=O)CCC1CCCC1,/,-1,3.4*,0.027,?,-45
Cc1cc(C(=O)Nc2nc3c(s2)CCCC3)no1,-0.48,-0.68,-0.58,0.78,/,/
O=C(CSCc1nc2ccccc2[nH]1)N1CCN(c2cccc(Cl)c2)CC1,0.45,-3.5*,8*,-1.7,-22,-32
O=C1Nc2c(c(=O)[nH]c(=O)n2-c2ccccc2)C(C(F)(F)F)(C(F)(F)F)N1,0.16,0.38,/,/,/,/
CC(C)OC(=O)c1cn(-c2ccccc2)nc1-c1ccco1,0.13,-0.0018,4.4*,-1.1,-16,-40
CCn1nc(C)c(/C=N\NC(=O)c2ccc3c(c2)OCO3)c1C,0.24,1.3,/,/,/,/
COC(=O)C1=C[C@@H](C(=O)OC)[C@@H]2C3=C(C(=O)[C@@]2(C)NC(=O)c2ccccc2)[C@H](C)C(C(=O)OC)=C(C(=O)OC)[C@@H]3C1,/,0.4,/,/,/,/
Cc1cccc(C(CC(=O)N2CCCC2)c2ccccc2)c1O (centres undefined),0.7,0.025,4.1*,0.038,4.1,-2.5
CN1CC=C2C(C#N)=C(N)C(C#N)(C#N)C(c3cccc(Cl)c3Cl)C2C1 (centres undefined),-0.17,-0.24,64*,0.68,243*,236*
COc1ccc(/C=N/NC(=O)CO/N=C(\C)c2cccs2)cc1,0.64,-0.46,/,/,/,/
CCOC(=O)N1CCN(CC(=O)N2c3ccccc3CC2C)CC1 (centres undefined),-0.28,/,3.3*,0.4,-13,-26
CCCN(Cc1ccccc1)S(=O)(=O)c1ccc(N2C(=O)CCC2=O)cc1,1.1,-0.62,0.55,0.11,/,/
c1ccc2c(c1)NC(c1ccncc1)n1c-2nc2ccccc21 (centres undefined),0.21,0.24,-0.011,0.03,/,/
CCOC(=O)C1CCCN(C(=O)CCCn2nc(C)n3c(cc4sccc43)c2=O)C1 (centres undefined),/,0.62,42*,-0.67,335*,?
COc1ccc(C[C@H]2c3cc(O)c(OC)cc3CC[N+]2(C)[O-])cc1O (some centres undefined),/,-0.3,/,/,/,/
COCCNC(=O)c1ccccc1NC(=O)C1COc2ccccc2O1 (centres undefined),-0.01,0.021,5.7*,-0.29,-29*,-120*
CCC/C(O)=C1\C(=O)CC(c2ccccc2)CC1=NCCc1c(C)[nH]c2ccc(C)cc12 (centres undefined),/,-1.1,/,/,/,/
N#C/C(=C/c1ccc(N2CCCCCC2)o1)c1ccc(F)cc1,0.41,-6.1*,31*,0.87,-2.8,?
CC(C)(C)NC(=O)c1sccc1C(=O)O,0.2,-0.99,0.49,0.31,/,/
COc1ccc(N2CCN(C(=O)CSc3nnnn3-c3ccc4c(c3)OCCO4)CC2)cc1,0.44,-1.3,-3*,-0.3,-18,?
CCOC(=O)C(=O)/C(=C\N(C)C)c1onc(-c2c(Cl)cccc2Cl)c1C(=O)OC,1.1,/,/,/,/,/
CCc1c(C)nc2ncnn2c1NCCc1ccc(OC)cc1,-0.52,-0.046,4.8*,-2.8*,-9.3,?
CCOc1cccc(SCc2noc(C(=O)NCC3CCCO3)c2C(=O)O)c1 (centres undefined),/,0.31,/,/,/,/
Cc1ccc2[nH]c3c(c2c1)CN(C(=O)CN1CCN(c2cccc(C)c2C)CC1)CC3,-0.5,-3.1,-3*,-0.31,37,-5.4
